The structures appear in SMILES notation. The panel holds about 83,000 compounds, 20% with a hit somewhere; the sample as a whole holds those more often.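 Cell lines were cultured in 96-well plates, exposed to a single compound concentration, and assessed for percent growth 48 hours later.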 Unmarked numbers belong to inactive results. Active and inactive are the calls of the source. Rule for the calls: active = growth percent below 10; inactive = the rest.

Experimental findings from PubChem BioAssay (NCI) are described below.

The subject of the test is HL-60(TB) leukemia. The experiment in a line: NCI-60 one-dose screen, 48 h (100 = growth as untreated, 0 = no growth, -100 = all killed). The settings on record: 10 µM unless noted.
Consider `O=C(O)c1ccc(-c2ccc(/C=N/NC(=O)c3[nH]c4ccc(Br)cc4c3-c3ccccc3)s2)cc1`, for which the growth is -5.49% (active).

For `C#C[C@]1(O)CC[C@H]2[C@@H]3CC=C4c5sc(Nc6cc(C)cc(C)n6)nc5CC[C@]4(C)[C@H]3CC[C@@]21C`, the growth is -16.4% (active).

In the case of `COc1ccc2c(c1)C(=O)N(C)C2C1c2c(cc3c(c2OC)OCO3)CCN1C` (stereo not drawn), the growth is -6.5% (active).

As for `CCN1CCN(Cc2ccc(NC(=O)c3cccc(-n4cc(-c5ccc(NC(C)=O)nc5)nn4)c3)cc2C(F)(F)F)CC1`, the growth is 65.4%.

For the molecule `Fc1ccccc1CNc1nc(SCCN2CCOCC2)nc2c1cnn2CC(Cl)c1ccc(Br)cc1` (stereo not drawn), the growth is -22.8% (active).

For the molecule `Cc1ccc2nc(COc3ccc(C(=O)NNC(=O)Nc4ccc(Cl)c(C(F)(F)F)c4)cc3)[nH]c2c1`, the growth was 86.1%.

For `Cc1ccc2nc(COc3ccc(C(=O)NNC(=S)NCCc4ccccc4)cc3)[nH]c2c1`, the growth is 99.7%.

As to `COc1ccc(N2N=C(c3ccc4c(c3)OCO4)CC2c2cccc(NC(=O)CCCNS(=O)(=O)c3ccc(F)cc3)c2)cc1` (stereo not drawn), the growth was 55.7%.

For the molecule `O=C(Cc1ccc2c(c1)CN(C1CCC(=O)NC1=O)C2=O)NCCc1ccccc1` (stereo not drawn), the growth was -19.2% (active).

With `COc1cc2oc(-c3cccc(C(=O)Nc4ccc(Cl)cc4)c3)cc(=O)c2c(OCCNC(=O)[C@@H](N)CO)c1OC`, the growth is -29.2% (active).

For the molecule `COc1cccc(-c2ccnc(/N=C(\N)Nc3ccc(S(=O)(=O)Nc4nc(C)cc(C)n4)cc3)n2)c1`, the growth is 91.9%.

Regarding `COc1cc2c(c(OC)c1OC)C(=O)CC(c1cccc(NC(=O)c3cc(NC(=O)[C@H](C)N)ccc3Cl)c1)O2` (stereo partly drawn), the growth is 2.28% (active).

For `CCN1CCN(Cc2ccc(C(=O)Nc3cccc(Nc4ccc5c(OC)cccc5n4)c3)cc2C(F)(F)F)CC1`, the growth was -57.1% (active).

In the case of `CCCCCCCCCCCCCCCCCCCC(=O)NCCc1c[nH]c2ccc(OC(=O)CCCC(=O)OCCOOCCOOCCOOCCOOCCOOCCOOCCOOCCOOCCOOCCOOCCOOCCOC)cc12`, the growth is -29.3% (active).

For the molecule `COc1ccc2c(c1)C(Sc1ccc(F)cc1)c1c(nc(N)c(C#N)c1N)O2` (stereo not drawn), the growth was 84.9%.

In the case of `Cc1noc2c(Cc3ccccc3)nn(CC(=O)N/N=C/c3ccc(Cl)cc3)c(=O)c12`, the growth was 103%.

Take `N#Cc1cc(-c2ccnc(Nc3ccc(N4CCN(C5COC5)CC4)cc3)n2)ccc1N1CCCC1`: the growth was 48.1%.

Consider `COc1ccc(-c2cc(C(=O)N=Nc3c(O)[nH]c4ccc(Cl)cc34)c3ccccc3n2)cc1OC`, for which the growth is 109%.

As for `CC(=O)Nc1ccc(-n2cnc3cc(-c4ccc(NS(C)(=O)=O)cc4)ccc32)cc1`, the growth was 59.9%.

`O=C(Nc1ccc(OCC(=O)c2ccc(Cl)cc2)cc1)Nc1ccc(Cl)c(C(F)(F)F)c1`: the growth was 12.5%.

As to `C=CC(=O)Nc1ccc(C)c(Oc2ccc(Cl)cc2)c1`, the growth is 54%.

Regarding `CCCCSc1nc(NCCc2c[nH]c3ccccc23)c(C#N)c(-c2ccc(OC)cc2)n1`, the growth was 42.5%.

As for `Cc1ccc(NC(=O)CN2CCN(c3ncnc4c3cnn4-c3ccccc3)CC2)cc1`, the growth was 95.4%.

As for `COc1ccc(-c2ccnc(SCc3cc4ccccc4[nH]c3=O)n2)cc1`, the growth is 34.1%.

With `COc1ccc(C(=O)CSc2nnc(-c3c[nH]c4ccccc34)n2-c2ccccc2)cc1`, the growth was 81.3%.

On to `O=C(Cn1c2c(sc1=O)[C@H]1[C@@H](O)[C@@H](O)[C@H](O)[C@@H]1CS2)N1CCOCC1`, for which the growth was 109%.

Regarding `COc1cc(C2C(C(=O)OCc3ccccc3)=C(C)Nc3nc4ccccc4n32)cc(OC)c1OC` (stereo not drawn), the growth is 16.1%.

For the molecule `COc1ccc(C(=O)/C=C/c2cc(C(F)(F)F)cc(C(F)(F)F)c2)cc1S(N)(=O)=O`, the growth was 2.43% (active).

On to `Cc1ccc(-c2cc(-c3cc4ccccc4nc3Cl)[nH]c(=S)n2)cc1`, for which the growth was 11.6%.

`CCOC(=O)C(Cc1ccccc1)N1C(=O)/C(=C/N2N=C(c3ccc(OC)cc3)CC2c2ccc3ccccc3c2)SC1=S` (stereo not drawn): the growth was -18.4% (active).

Turning to `COC(=O)CC1CC1C1Cc2c(nc(N(C)S(C)(=O)=O)nc2C(C)C)-c2ccc(F)cc21` (stereo not drawn), the growth was 58.7%.

For `COc1ccc(-c2ccc(/C=N/NC(=O)c3[nH]c4ccc(Br)cc4c3-c3ccccc3)o2)cc1`, the growth was 6.17% (active).

Turning to `COc1ccc(C(=O)COc2ccc(NC(=O)Nc3ccccc3)cc2)cc1`, the growth was 91.6%.
